Data as given in PubChem BioAssay (EPA / NIEHS).
Active and inactive are the calls of the source. How the source made its calls: active means hit-call score of the fitted dose curve at least 0.9, where 1 is the maximum; inactive means score below 0.9.

How the values were obtained:
Settings in all cases: mRNA level, 48 h; actives raise or lower the signal
[1] = read-out: Pro-epidermal growth factor (Homo sapiens) (UniProt P01133); experiment: LTEA_HepaRG_EGF: Life Technologies and Expression Analysis (LTEA) Assay for Epidermal growth factor (EGF) using HepaRG (AID 2283489)
Outline: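 HepaRG cells (~100,000/well, 48 h pre-culture) exposed in duplicate for 48 h in serum-free induction medium to 8 half-log concentrations up to 100 uM in 0.5% DMSO. EGF mRNA by qRT-PCR, normalized to ACTB/GAPDH/POLR2A; bidirectional fit versus DMSO.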

[2] = read-out: Early growth response protein 1 (EGR1) transcription factor, EGR1 (gene 1958); experiment: LTEA_HepaRG_EGR1: Life Technologies and Expression Analysis (LTEA) Assay for Early growth response protein 1 (EGR1) transcription factor using HepaRG (AID 2283490)
Outline: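 HepaRG, 48 h exposure, 8-pt half-log series from 100 uM, 0.5% DMSO vehicle; EGR1 transcript by TaqMan qRT-PCR (Fluidigm array), housekeeping-normalized; bidirectional fit relative to DMSO baseline.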

[3] = read-out: Ezrin (EZR), EZR (gene 7430); experiment: LTEA_HepaRG_EZR: Life Technologies and Expression Analysis (LTEA) Assay for Ezrin (EZR) using HepaRG (AID 2283491)
Outline: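 EZR transcript levels came from Fluidigm qRT-PCR and were normalized to three housekeeping genes after 48 h chemical exposure of HepaRG cells. Dosing used an 8-point half-log series with a 100 uM top concentration in 0.5% DMSO, tested in duplicate; both directions were fitted versus vehicle.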

[4] = read-out: Cytochrome P450 3A7 (Homo sapiens) (UniProt P24462); experiment: LTEA_HepaRG_CYP3A7: Life Technologies and Expression Analysis (LTEA) Assay for CYP3A7 using HepaRG (AID 2283492)
Outline: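 Differentiated HepaRG cells in serum-free induction medium exposed 48 h in duplicate to 8-point half-log series from 100 uM top in 0.5% DMSO. CYP3A7 mRNA by qRT-PCR, normalized to ACTB/GAPDH/POLR2A, bidirectional fit versus DMSO.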

[5] = read-out: CYP3A5 (gene 1577); experiment: LTEA_HepaRG_CYP3A5: Life Technologies and Expression Analysis (LTEA) Assay for CYP3A5 using HepaRG (AID 2283493)
Outline: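 Human HepaRG hepatic cells receive 48 h chemical treatment at eight concentrations (half-log steps from 100 uM) in 0.5% DMSO. Expression of CYP3A5 is quantified by Fluidigm qRT-PCR and normalized to three reference genes.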

[6] = read-out: Fatty Acid-Binding Protein 1 (FABP1), FABP1 (gene 2168); experiment: LTEA_HepaRG_FABP1: Life Technologies and Expression Analysis (LTEA) Assay for Fatty Acid-Binding Protein 1 (FABP1) using HepaRG (AID 2283494)
Outline: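 qRT-PCR readout of FABP1 transcript (normalized to three housekeeping genes) after 48 h chemical exposure of HepaRG cells; eight concentrations, half-log steps, max 100 uM, 0.5% DMSO vehicle; gain or loss fitted relative to DMSO baseline.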

[7] = read-out: Cytochrome P450 4A22 (Homo sapiens) (UniProt Q5TCH4); experiment: LTEA_HepaRG_CYP4A22: Life Technologies and Expression Analysis (LTEA) Assay for Cytochrome P450 4A22 (CYP4A22) using HepaRG (AID 2283495)
Outline: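 Differentiated HepaRG cells in serum-free induction medium exposed 48 h in duplicate to eight half-log concentrations up to 100 uM in 0.5% DMSO. CYP4A22 mRNA quantified by TaqMan qRT-PCR, normalized to ACTB, GAPDH and POLR2A; bidirectional fit versus DMSO.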

[8] = read-out: Cytochrome P450 7A1 (Homo sapiens) (UniProt P22680); experiment: LTEA_HepaRG_CYP7A1: Life Technologies and Expression Analysis (LTEA) Assay for Cytochrome P450 7A1 (CYP7A1) using HepaRG (AID 2283496)
Outline: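 HepaRG, 48 h exposure, 8-pt half-log series from 100 uM, 0.5% DMSO vehicle, duplicates. Readout: TaqMan qRT-PCR mRNA vs three housekeeping genes; bidirectional curve fit against DMSO baseline.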

[9] = read-out: Glutathione S-Transferase (GSTA2), GSTA2 (gene 2939); experiment: LTEA_HepaRG_GSTA2: Life Technologies and Expression Analysis (LTEA) Assay for Glutathione S-Transferase (GSTA2) using HepaRG (AID 2283497)
Outline: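 qRT-PCR readout of GSTA2 transcript, normalized to three housekeeping genes, fitted bidirectionally against 0.5% DMSO baseline. Differentiated HepaRG cells received compound for 48 h at 8 concentrations (top 100 uM, half-log steps).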

[10] = read-out: Glutamate-cysteine ligase catalytic (GCLC), GCLC (gene 2729); experiment: LTEA_HepaRG_GCLC: Life Technologies and Expression Analysis (LTEA) Assay for Glutamate-cysteine ligase catalytic (GCLC) using HepaRG (AID 2283498)
Outline: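 HepaRG, 48 h exposure, 8-pt half-log series from 100 uM, 0.5% DMSO vehicle; TaqMan qRT-PCR for GCLC mRNA, housekeeping-normalized; bidirectional curve fit vs DMSO baseline.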

[11] = read-out: growth arrest and DNA damage 45 (GADD45G), GADD45G (gene 10912); experiment: LTEA_HepaRG_GADD45G: Life Technologies and Expression Analysis (LTEA) Assay for growth arrest and DNA damage 45 (GADD45G) using HepaRG (AID 2283499)
Outline: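 Differentiated human HepaRG cells, 48 h post-plating, exposed 48 h in serum-free induction medium to 8 half-log concentrations (top 100 uM, 0.5% DMSO) in duplicate. GADD45G mRNA measured by Fluidigm TaqMan qRT-PCR, normalized to ACTB, GAPDH, POLR2A; bidirectional fit versus DMSO.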

[12] = read-out: Glutamate-cysteine ligase regulatory (GCLM), GCLM (gene 2730); experiment: LTEA_HepaRG_GCLM: Life Technologies and Expression Analysis (LTEA) Assay for Glutamate-cysteine ligase regulatory (GCLM) using HepaRG (AID 2283500)
Outline: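 Endpoint is GCLM transcript level by qRT-PCR, normalized to three housekeeping genes, after 48 h chemical exposure of human HepaRG cells (0.5% DMSO vehicle, top 100 uM, half-log dilutions). Fitting was bidirectional relative to DMSO.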

[13] = read-out: Glutathione S-transferase M3 (GSTM3), GSTM3 (gene 2947); experiment: LTEA_HepaRG_GSTM3: Life Technologies and Expression Analysis (LTEA) Assay for Glutathione S-transferase M3 (GSTM3) using HepaRG (AID 2283501)
Outline: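 Differentiated human HepaRG cells were exposed in duplicate for 48 h in serum-free induction medium, 8 points from 100 uM top in half-log steps, 0.5% DMSO. GSTM3 mRNA was measured by TaqMan qRT-PCR, normalized to ACTB, GAPDH and POLR2A; bidirectional fit versus DMSO.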

[14] = read-out: Hypoxia-inducible factor 1-alpha (Homo sapiens) (UniProt Q16665); experiment: LTEA_HepaRG_HIF1A: Life Technologies and Expression Analysis (LTEA) Assay for Hypoxia-inducible factor 1 (HIF1A) Trancription factor using HepaRG (AID 2283503)
Outline: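 HIF1A transcript level read by qRT-PCR (ACTB, GAPDH, POLR2A normalization) after 48 h chemical exposure of HepaRG cultures. Eight half-log concentrations, top 100 uM, 0.5% DMSO vehicle, duplicates; bidirectional curve fit against DMSO baseline.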

[15] = read-out: 3-Hydroxy-3-Methylglutaryl-CoA Synthase 2 (HMGCS2), HMGCS2 (gene 3158); experiment: LTEA_HepaRG_HMGCS2: Life Technologies and Expression Analysis (LTEA) Assay for 3-Hydroxy-3-Methylglutaryl-CoA Synthase 2 (HMGCS2) using HepaRG (AID 2283504)
Outline: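 Human HepaRG cells in serum-free induction medium were exposed in duplicate for 48 h to 8-point half-log series from 100 uM top in 0.5% DMSO. HMGCS2 mRNA measured by TaqMan qRT-PCR, normalised to ACTB, GAPDH, POLR2A; bidirectional fit versus DMSO.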

[16] = read-out: HGF (gene 3082); experiment: LTEA_HepaRG_HGF: Life Technologies and Expression Analysis (LTEA) Assay for Hepatocyte Growth Facto (HGF) using HepaRG (AID 2283505)
Outline: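 Differentiated HepaRG cells in serum-free induction medium exposed 48 h in duplicate, 8 half-log concentrations from 100 uM in 0.5% DMSO. HGF mRNA by qRT-PCR, normalised to ACTB, GAPDH, POLR2A; bidirectional fitting.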

[17] = read-out: Insulin Like Growth Factor 1 (IGF1), IGF1 (gene 3479); experiment: LTEA_HepaRG_IGF1: Life Technologies and Expression Analysis (LTEA) Assay for Insulin Like Growth Factor 1 (IGF1) using HepaRG (AID 2283506)
Outline: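 Cells are thawed, plated and cultured 48 h, then exposed in duplicate to chemical (highest 100 uM, half-log steps, 0.5% DMSO) for another 48 h. Total RNA is analysed by Fluidigm qRT-PCR for IGF1 expression relative to vehicle.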

[18] = read-out: Intercellular Adhesion Molecule 1 (ICAM1), ICAM1 (gene 3383); experiment: LTEA_HepaRG_ICAM1: Life Technologies and Expression Analysis (LTEA) Assay for Intercellular Adhesion Molecule 1 (ICAM1) using HepaRG (AID 2283507)
Outline: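 Differentiated human HepaRG cells in serum-free induction medium exposed 48 h in duplicate to 8 half-log concentrations (top 100 uM, 0.5% DMSO). ICAM1 mRNA quantified by TaqMan qRT-PCR, normalized to ACTB, GAPDH and POLR2A; bidirectional fitting versus DMSO.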

[19] = read-out: Insulin-like growth factor-binding protein 1 (IGFBP1), IGFBP1 (gene 3484); experiment: LTEA_HepaRG_IGFBP1: Life Technologies and Expression Analysis (LTEA) Assay for Insulin-like growth factor-binding protein 1 (IGFBP1) using HepaRG (AID 2283508)
Outline: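 HepaRG cells, plated 48 h then switched to serum-free induction medium, exposed in duplicate for 48 h to 8-point half-log series from 100 uM in 0.5% DMSO. mRNA measured by qRT-PCR, normalized to ACTB/GAPDH/POLR2A; bidirectional fit versus DMSO.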

[20] = read-out: Heat shock 70 kDa protein 1 (HSPA1A), gene 3303; experiment: LTEA_HepaRG_HSPA1A: Life Technologies and Expression Analysis (LTEA) Assay for Heat shock 70 kDa protein 1 (HSPA1A) using HepaRG (AID 2283502)
Outline: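 Cells were plated and cultured for 48 h, then switched to serum-free induction medium. Chemicals were added at eight half-log concentrations up to 100 uM for 48 h. RNA was then isolated and HSPA1A measured by qRT-PCR with bidirectional curve fitting against DMSO.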

Measured: outcome

Chain of Cytochrome P450 3A7 (Homo sapiens) (P24462 whole entry, looked up): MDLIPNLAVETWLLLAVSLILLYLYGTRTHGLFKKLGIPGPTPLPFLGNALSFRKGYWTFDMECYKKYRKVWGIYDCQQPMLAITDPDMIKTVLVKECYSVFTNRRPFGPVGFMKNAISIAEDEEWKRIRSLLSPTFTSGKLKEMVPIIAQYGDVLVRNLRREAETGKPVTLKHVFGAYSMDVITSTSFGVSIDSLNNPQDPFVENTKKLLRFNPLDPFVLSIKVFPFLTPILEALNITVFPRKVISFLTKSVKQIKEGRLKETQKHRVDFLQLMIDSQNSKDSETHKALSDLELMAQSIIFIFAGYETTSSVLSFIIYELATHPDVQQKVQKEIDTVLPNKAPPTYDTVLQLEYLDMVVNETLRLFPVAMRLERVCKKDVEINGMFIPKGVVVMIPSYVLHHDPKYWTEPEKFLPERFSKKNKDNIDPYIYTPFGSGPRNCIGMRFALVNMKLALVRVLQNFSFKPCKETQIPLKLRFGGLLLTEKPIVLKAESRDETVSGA
Chain of Hypoxia-inducible factor 1-alpha (Homo sapiens) (Q16665 whole entry, looked up): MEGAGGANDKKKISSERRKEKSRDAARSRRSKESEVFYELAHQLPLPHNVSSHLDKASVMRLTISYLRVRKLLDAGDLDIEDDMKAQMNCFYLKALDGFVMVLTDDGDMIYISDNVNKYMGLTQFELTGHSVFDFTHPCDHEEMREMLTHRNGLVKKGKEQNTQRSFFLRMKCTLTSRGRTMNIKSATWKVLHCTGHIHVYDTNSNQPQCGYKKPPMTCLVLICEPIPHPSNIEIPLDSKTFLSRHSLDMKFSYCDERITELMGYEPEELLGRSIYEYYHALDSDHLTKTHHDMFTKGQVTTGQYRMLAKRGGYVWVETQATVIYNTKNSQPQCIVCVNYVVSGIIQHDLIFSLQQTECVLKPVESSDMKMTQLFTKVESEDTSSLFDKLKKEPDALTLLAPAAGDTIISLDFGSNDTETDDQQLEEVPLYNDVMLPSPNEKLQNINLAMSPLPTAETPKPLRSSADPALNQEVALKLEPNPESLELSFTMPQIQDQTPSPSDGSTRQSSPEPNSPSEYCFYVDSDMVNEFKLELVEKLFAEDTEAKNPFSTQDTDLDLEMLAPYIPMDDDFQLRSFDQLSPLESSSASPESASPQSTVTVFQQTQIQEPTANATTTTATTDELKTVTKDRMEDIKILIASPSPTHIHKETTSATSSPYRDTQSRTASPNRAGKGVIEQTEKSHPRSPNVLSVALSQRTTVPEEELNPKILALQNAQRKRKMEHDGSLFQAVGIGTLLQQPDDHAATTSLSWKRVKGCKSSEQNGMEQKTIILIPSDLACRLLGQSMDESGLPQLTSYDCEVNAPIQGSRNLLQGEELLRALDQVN

CCCCOC(=O)CCCCCCCCC(=O)OCCCC
not listed: [20]
inactive: all other assays above

Cc1ccc(Cl)cc1
not listed: [11] | [16] | [18] | [20]
inactive: all other assays above

COCCOC[C@H](CC1(C(=O)NC2CCC(C(=O)O)CC2)CCCC1)C(=O)Oc1ccc2c(c1)CCC2 (stereo partly drawn)
not listed: [2] | [16]
inactive: all other assays above
